# From the supplement of paper PMC4466140
# Key:
# Test in all cases: SPOT peptide array binding signal intensity (averaged, normalized) (arbitrary units (background-subtracted, floor 0; scale differs between SH3 domains)); higher = stronger binding of the SH3 domain to the peptide
# AgAbp1 = molecular target: AgAbp1
# Method in brief: (§1)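 GST-fused SH3 domains, from four yeast species, were produced in E. coli BL21(DE3) and captured on glutathione Sepharose. Membranes of cellulose carrying synthetic 15-mer peptides, in which cysteines had been replaced by serines, were exposed to each domain at 10 μg/ml overnight at 4°C in TBS-based blocking buffer. After anti-GST antibody, an HRP anti-mouse secondary and luminol, spots were imaged and quantified using Genespotter. Binding signal is normalized and background-subtracted spot intensity, averaged over replicates, in arbitrary units that differ between domains.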
# AgBbc1 = molecular target: AgBbc1
# Method in brief: as §1
# AgBem1-D1 = molecular target: AgBem1-D1
# Method in brief: as §1
# AgBzz1-D1 = molecular target: AgBzz1-D1
# Method in brief: as §1
# AgBzz1-D2 = molecular target: AgBzz1-D2
# Method in brief: as §1
# AgCyk3 = molecular target: AgCyk3
# Method in brief: as §1
# AgFus1 = molecular target: AgFus1
# Method in brief: as §1
# AgHof1 = molecular target: AgHof1
# Method in brief: as §1
# AgHse1 = molecular target: AgHse1
# Method in brief: as §1
# AgLsb1 = molecular target: AgLsb1
# Method in brief: as §1
# AgLsb4 = molecular target: AgLsb4
# Method in brief: as §1
# AgMyo5 = molecular target: AgMyo5
# Method in brief: as §1
# AgNbp2 = molecular target: AgNbp2
# Method in brief: as §1
# AgRvs167 = molecular target: AgRvs167
# Method in brief: as §1
# AgSho1 = molecular target: AgSho1
# Method in brief: as §1
# AgSla1-D1-D2 = molecular target: AgSla1-D1-D2
# Method in brief: as §1
# AgSla1-D3 = molecular target: AgSla1-D3
# Method in brief: as §1
# CaAbp1-D1 = molecular target: CaAbp1-D1
# Method in brief: as §1
# CaAbp1-D2 = molecular target: CaAbp1-D2
# Method in brief: as §1
# CaBbc1 = molecular target: CaBbc1
# Method in brief: as §1
# CaBem1-D1 = molecular target: CaBem1-D1
# Method in brief: as §1
# CaBzz1-D1 = molecular target: CaBzz1-D1
# Method in brief: as §1
# CaBzz1-D2 = molecular target: CaBzz1-D2
# Method in brief: as §1
# CaCyk3 = molecular target: CaCyk3
# Method in brief: as §1
# CaFus1 = molecular target: CaFus1
# Method in brief: as §1
# CaHof1 = molecular target: CaHof1
# Method in brief: as §1
# CaHse1 = molecular target: CaHse1
# Method in brief: as §1
# CaLsb1 = molecular target: CaLsb1
# Method in brief: as §1
# CaLsb4 = molecular target: CaLsb4
# Method in brief: as §1
# CaMyo5 = molecular target: CaMyo5
# Method in brief: as §1
# CaNbp2 = molecular target: CaNbp2
# Method in brief: as §1
# CaRvs167 = molecular target: CaRvs167
# Method in brief: as §1
# CaRvs167-3 = molecular target: CaRvs167-3
# Method in brief: as §1
# CaSho1 = molecular target: CaSho1
# Method in brief: as §1
# CaSla1-D1-D2 = molecular target: CaSla1-D1-D2
# Method in brief: as §1
# CaSla1-D3 = molecular target: CaSla1-D3
# Method in brief: as §1
# ScAbp1 = molecular target: ScAbp1
# Method in brief: as §1
# ScBbc1 = molecular target: ScBbc1
# Method in brief: as §1
# ScBem1-D1 = molecular target: ScBem1-D1
# Method in brief: as §1
# ScBzz1-D1 = molecular target: ScBzz1-D1
# Method in brief: as §1
# ScBzz1-D2 = molecular target: ScBzz1-D2
# Method in brief: as §1
# ScCyk3 = molecular target: ScCyk3
# Method in brief: as §1
# ScFus1 = molecular target: ScFus1
# Method in brief: as §1
# ScHof1 = molecular target: ScHof1
# Method in brief: as §1
# ScHse1 = molecular target: ScHse1
# Method in brief: as §1
# ScLsb1 = molecular target: ScLsb1
# Method in brief: as §1
# ScLsb2 = molecular target: ScLsb2
# Method in brief: as §1
# ScLsb3 = molecular target: ScLsb3
# Method in brief: as §1
# ScLsb4 = molecular target: ScLsb4
# Method in brief: as §1
# ScMyo3 = molecular target: ScMyo3
# Method in brief: as §1
# ScMyo5 = molecular target: ScMyo5
# Method in brief: as §1
# ScNbp2 = molecular target: ScNbp2
# Method in brief: as §1
# ScPex13 = molecular target: ScPex13
# Method in brief: as §1
# ScRvs167 = molecular target: ScRvs167
# Method in brief: as §1
# ScSho1 = molecular target: ScSho1
# Method in brief: as §1
# ScSla1-D1-D2 = molecular target: ScSla1-D1-D2
# Method in brief: as §1
# ScSla1-D3 = molecular target: ScSla1-D3
# Method in brief: as §1
# SpAbp1-D1 = molecular target: SpAbp1-D1
# Method in brief: as §1
# SpBbc1 = molecular target: SpBbc1
# Method in brief: as §1
# SpBzz1-D1 = molecular target: SpBzz1-D1
# Method in brief: as §1
# SpBzz1-D2 = molecular target: SpBzz1-D2
# Method in brief: as §1
# SpCyk3 = molecular target: SpCyk3
# Method in brief: as §1
# SpHof1 = molecular target: SpHof1
# Method in brief: as §1
# SpHof1-2 = molecular target: SpHof1-2
# Method in brief: as §1
# SpHof1-3 = molecular target: SpHof1-3
# Method in brief: as §1
# SpHse1 = molecular target: SpHse1
# Method in brief: as §1
# SpLsb1 = molecular target: SpLsb1
# Method in brief: as §1
# SpLsb4 = molecular target: SpLsb4
# Method in brief: as §1
# SpMyo1 = molecular target: SpMyo1
# Method in brief: as §1
# SpNbp2 = molecular target: SpNbp2
# Method in brief: as §1
# SpPex13 = molecular target: SpPex13
# Method in brief: as §1
# SpRvs167 = molecular target: SpRvs167
# Method in brief: as §1
# SpSla1-D1-D2 = molecular target: SpSla1-D1-D2
# Method in brief: as §1
# SpSla1-D3 = molecular target: SpSla1-D3
# Method in brief: as §1
binder,measurement,setting,value
VDFTLPPPPPPPGLD,SPOT peptide array binding signal intensity,AgAbp1,4
same,SPOT peptide array binding signal intensity,AgBbc1,≤ 0
same,SPOT peptide array binding signal intensity,AgBem1-D1,≤ 0
same,SPOT peptide array binding signal intensity,AgBzz1-D1,≤ 0
same,SPOT peptide array binding signal intensity,AgBzz1-D2,≤ 0
same,SPOT peptide array binding signal intensity,AgCyk3,≤ 0
same,SPOT peptide array binding signal intensity,AgFus1,≤ 0
same,SPOT peptide array binding signal intensity,AgHof1,27.8
same,SPOT peptide array binding signal intensity,AgHse1,32
same,SPOT peptide array binding signal intensity,AgLsb1,1.5
same,SPOT peptide array binding signal intensity,AgLsb4,≤ 0
same,SPOT peptide array binding signal intensity,AgMyo5,1660
same,SPOT peptide array binding signal intensity,AgNbp2,≤ 0
same,SPOT peptide array binding signal intensity,AgRvs167,1.67
same,SPOT peptide array binding signal intensity,AgSho1,≤ 0
same,SPOT peptide array binding signal intensity,AgSla1-D1-D2,2
same,SPOT peptide array binding signal intensity,AgSla1-D3,0.5
same,SPOT peptide array binding signal intensity,CaAbp1-D1,≤ 0
same,SPOT peptide array binding signal intensity,CaAbp1-D2,9
same,SPOT peptide array binding signal intensity,CaBbc1,≤ 0
same,SPOT peptide array binding signal intensity,CaBem1-D1,≤ 0
same,SPOT peptide array binding signal intensity,CaBzz1-D1,230
same,SPOT peptide array binding signal intensity,CaBzz1-D2,≤ 0
same,SPOT peptide array binding signal intensity,CaCyk3,≤ 0
same,SPOT peptide array binding signal intensity,CaFus1,≤ 0
same,SPOT peptide array binding signal intensity,CaHof1,0.5
same,SPOT peptide array binding signal intensity,CaHse1,≤ 0
same,SPOT peptide array binding signal intensity,CaLsb1,≤ 0
same,SPOT peptide array binding signal intensity,CaLsb4,≤ 0
same,SPOT peptide array binding signal intensity,CaMyo5,29
same,SPOT peptide array binding signal intensity,CaNbp2,≤ 0
same,SPOT peptide array binding signal intensity,CaRvs167,1
same,SPOT peptide array binding signal intensity,CaRvs167-3,0.25
same,SPOT peptide array binding signal intensity,CaSho1,≤ 0
same,SPOT peptide array binding signal intensity,CaSla1-D1-D2,≤ 0
same,SPOT peptide array binding signal intensity,CaSla1-D3,≤ 0
same,SPOT peptide array binding signal intensity,ScAbp1,≤ 0
same,SPOT peptide array binding signal intensity,ScBbc1,≤ 0
same,SPOT peptide array binding signal intensity,ScBem1-D1,≤ 0
same,SPOT peptide array binding signal intensity,ScBzz1-D1,6
same,SPOT peptide array binding signal intensity,ScBzz1-D2,≤ 0
same,SPOT peptide array binding signal intensity,ScCyk3,1
same,SPOT peptide array binding signal intensity,ScFus1,≤ 0
same,SPOT peptide array binding signal intensity,ScHof1,17.8
same,SPOT peptide array binding signal intensity,ScHse1,≤ 0
same,SPOT peptide array binding signal intensity,ScLsb1,≤ 0
same,SPOT peptide array binding signal intensity,ScLsb2,1.5
same,SPOT peptide array binding signal intensity,ScLsb3,≤ 0
same,SPOT peptide array binding signal intensity,ScLsb4,≤ 0
same,SPOT peptide array binding signal intensity,ScMyo3,1810
same,SPOT peptide array binding signal intensity,ScMyo5,1800
same,SPOT peptide array binding signal intensity,ScNbp2,≤ 0
same,SPOT peptide array binding signal intensity,ScPex13,4.75
same,SPOT peptide array binding signal intensity,ScRvs167,2.33
same,SPOT peptide array binding signal intensity,ScSho1,≤ 0
same,SPOT peptide array binding signal intensity,ScSla1-D1-D2,≤ 0
same,SPOT peptide array binding signal intensity,ScSla1-D3,≤ 0
same,SPOT peptide array binding signal intensity,SpAbp1-D1,≤ 0
same,SPOT peptide array binding signal intensity,SpBbc1,0.5
same,SPOT peptide array binding signal intensity,SpBzz1-D1,1630
same,SPOT peptide array binding signal intensity,SpBzz1-D2,7
same,SPOT peptide array binding signal intensity,SpCyk3,1
same,SPOT peptide array binding signal intensity,SpHof1,≤ 0
same,SPOT peptide array binding signal intensity,SpHof1-2,0.75
same,SPOT peptide array binding signal intensity,SpHof1-3,1.75
same,SPOT peptide array binding signal intensity,SpHse1,11
same,SPOT peptide array binding signal intensity,SpLsb1,0.5
same,SPOT peptide array binding signal intensity,SpLsb4,≤ 0
same,SPOT peptide array binding signal intensity,SpMyo1,1110
same,SPOT peptide array binding signal intensity,SpNbp2,≤ 0
same,SPOT peptide array binding signal intensity,SpPex13,≤ 0
same,SPOT peptide array binding signal intensity,SpRvs167,1
same,SPOT peptide array binding signal intensity,SpSla1-D1-D2,≤ 0
same,SPOT peptide array binding signal intensity,SpSla1-D3,≤ 0
